Measured values reported in PubChem BioAssay AID1259418 (Broad Institute, 2018).
In all, about 3,400 compounds went through this assay and about 840 (25%) were called active. Not shown: some 11% with an inconclusive outcome. A selection follows. Measured potencies and affinities stand elsewhere. Values without a mark were called inactive.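 The calls were made as follows: active = fitted half-maximal concentration of signal decrease at or below twice the sample's top tested concentration; inconclusive = flat curve between -70 and -30 percent, or poor fit; inactive = flat within 30 percent, signal rise, or potency above limit.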

Test: inhibitors of Toxoplasma growth in IFN-γ-primed HeLa – cell-based, ME49Luc, luciferase, 72 h, dose response (AID 1259418)
Details: T. gondii ME49Luc in IFN-y HeLa, stronger effect = lower value, -100% = high-dose IFN-γ control wells; at 19.5 µM unless noted
For `COc1ccc(-c2nc(Nc3cc(C)ccc3OC)c3ccccc3n2)cc1`, the max activity was 19.6%.
In the case of `Cc1ccc(CC(=O)Nc2ccc(-c3nc(-c4ccccc4)co3)cc2)cc1`, the max activity is reported as 9.88% [at 5 µM].
Work on `O=C(CC1Nc2c3ccccc3nc(=S)n2C1=O)NCCc1ccc(Cl)cc1` (stereo not given) yielded a max activity of -20.4% [at 0.16 µM].
`CCOC(=O)C(=O)Nc1ccc(-c2nc(-c3cc(C)ccc3C)co2)cc1` gave a max activity of 15.3% [at 0.16 µM].
With `COc1cc(OC)c(NC(=O)Nc2ccc(-c3nc(-c4ccc(C)cc4)co3)cc2)cc1Cl` the max activity was 86.6%.
In the case of `Cc1ccc(C(=O)Nc2ccc(N3CCC(C(N)=O)(N4CCCCC4)CC3)c(C(=O)O)c2)cc1`, the max activity is reported as 15% [at 2.6 µM].
`NC(=O)C1(N2CCCCC2)CCN(c2ccc(NC(=O)c3ccccc3F)cc2C(=O)O)CC1` showed a max activity of -16.3% [at 0.35 µM].
Molecule `CCOC(=O)C1CCC(CNC(=O)Nc2ccc(-c3nc(-c4ccc(C)cc4C)co3)cc2)CC1` (stereo not given) has a max activity of -7.93% [at 0.35 µM].
`COc1cc(NC(=O)CN2CCC3(CC2)N=C(c2cccc(F)c2)C(=O)N3)cc(OC)c1` showed a max activity of -16.9%.
With `Cc1ccc(-c2coc(-c3ccc(NC(=O)Nc4ccc(C)c(F)c4)cc3)n2)c(C)c1` the max activity was 14.2%.
Molecule `COc1ccc(-c2nc(Cn3c(=O)c4c(C)cc(C)nc4n(-c4ccccc4)c3=O)c(C)o2)cc1` has a max activity of -4.82% [at 10 µM].
For `COc1cccc(C(=O)Nc2ccc(-c3nc(-c4ccc(C)cc4)co3)cc2)c1`, the max activity was 73.1%.
Work on `COc1cccc(C(=O)Nc2ccc(-c3nc(-c4ccccc4)co3)cc2)c1` yielded a max activity of -14.9% [at 10 µM].
With `COc1cccc(NC(=O)CN2CCC3(CC2)N=C(c2ccc(F)cc2)C(=O)N3)c1` the max activity was -15.6% [at 0.68 µM].
For `CCOc1ccc(-c2nc3c(s2)CN(S(=O)(=O)c2ccc(C(C)C)cc2)CC3)cc1`, the max activity was 12.8%.
With `O=C(CC1N=C2c3ccccc3N=C(SCc3cc(=O)n4cc(Cl)ccc4n3)N2C1=O)NCc1ccco1` (stereo not given) the max activity was 13% [at 10 µM].
`Cc1ccc(C(=O)Nc2c(C(=O)N3CCCC3)[nH]c3ccccc23)cc1` showed a max activity of 14.8% [at 2.6 µM].
In the case of `COc1ccc2c(c1)NC1(CCN(C(=O)Cc3ccc(Cl)cc3)CC1)c1cccn1-2`, the max activity is reported as 7.11% [at 10 µM].
For `O=C(Cc1ccc(F)cc1)N1CCC2(CC1)Nc1ccc(Cl)cc1-n1cccc12`, the max activity was -6.77% [at 5 µM].
With `CN(C)C(=O)COCc1cncc2c1CCN(c1ccccn1)C2` the max activity was 11.3% [at 10 µM].
`CCc1nc(OCC(=O)Nc2cccc(SC)c2)c2ccccc2n1` gave a max activity of 9.62% [at 0.16 µM].
In the case of `CCN1C(=O)CCc2cc(NC(=O)CC(C)C)ccc21`, the max activity is reported as 6.42% [at 0.35 µM].
In the case of `O=C(C[C@@H]1CC[C@H]2[C@@H](COC[C@H](O)CN2Cc2ccc(Oc3ccccc3)cc2)O1)N1CCN(c2ccccc2)CC1`, the max activity is reported as 16% [at 10 µM].
`O=C(C[C@H]1CC[C@H]2[C@@H](COC[C@@H](O)CN2S(=O)(=O)c2ccccc2F)O1)N1CCC(Cc2ccccc2)CC1` gave a max activity of 25.4% [at 10 µM].
`O=C(C[C@H]1CC[C@@H]2[C@H](COC[C@H](O)CN2C(=O)c2cc(Cl)cc(Cl)c2)O1)N1CCc2ccccc2C1` showed a max activity of -23.1%.
With `O=C(C[C@@H]1CC[C@@H]2[C@H](COC[C@H](O)CN2Cc2ccc3c(c2)OCO3)O1)N1CCCCC1` the max activity was 28.4%.
Molecule `COc1ccccc1-c1nc(Cn2nnc(-c3nc(-c4cccc(C)c4)no3)c2C)c(C)o1` has a max activity of 6.08% [at 0.35 µM].
Molecule `CCOc1ccc(-c2nc3c([nH]2)c(=O)n(C)c(=O)n3C)cc1OC` has a max activity of 30.3% [at 10 µM].
`CC1=NN(C2CCS(=O)(=O)C2)C(=O)C1(Sc1ccccc1)Sc1ccccc1` (stereo not given) gave a max activity of -15.9% [at 10 µM].
Work on `COc1ccc(CC(=O)Nc2ccc(-c3nc(-c4ccc(C)cc4C)co3)cc2)cc1` yielded a max activity of 23.3% [at 0.68 µM].
For `CN1CCN(Cc2cnc3n2CCN(CC2CCOCC2)C3)CC1`, the max activity was 10.5%.
For `O=C(C[C@H]1CC[C@H]2[C@@H](COC[C@H](O)CN2Cc2cc(F)ccc2F)O1)NCc1ccc(Oc2ccccc2)cc1`, the max activity was 17.6% [at 2.6 µM].
With `O=C(C[C@H]1CC[C@@H]2[C@H](COC[C@H](O)CN2Cc2cc(F)ccc2F)O1)NCc1ccc(Oc2ccccc2)cc1` the max activity was 17.5% [at 5 µM].
With `Cc1ccc(C)c(NC(=O)CN2CCC3(CC2)N=C(c2ccc(F)cc2)C(=O)N3)c1` the max activity was 21.8% [at 10 µM].
`Cc1cccc(-c2nc(CSc3nc4c(c(=O)[nH]3)CN(C(C)C)CC4)c(C)o2)c1` gave a max activity of 19.2% [at 0.68 µM].
`O=C(CC1CCCCC1)Nc1ccc(-c2nc(-c3ccccc3)co2)cc1` showed a max activity of 19.4%.
For `Cc1ccc(NC(=O)Nc2ccc(-c3nc(-c4ccccc4)co3)cc2)cc1F`, the max activity was 16.5% [at 0.16 µM].
Molecule `O=C(Cn1c(=O)c(S(=O)(=O)c2ccccc2)cc2ccccc21)NCc1ccccc1Cl` has a max activity of -23.2% [at 0.16 µM].
Molecule `CCOC(=O)CNC(=O)Nc1ccc(-c2nc(-c3cc(C)ccc3C)co2)cc1` has a max activity of 5.17% [at 0.68 µM].
Molecule `Cc1ccc(CN2CCC3(CC2)N=C(c2ccc(C)cc2)C(=O)N3)cc1` has a max activity of 12.6% [at 2.6 µM].
For `Cc1ccc(-c2coc(-c3ccc(NC(=O)C(C)(C)C)cc3)n2)cc1`, the max activity was 29.4% [at 10 µM].
In the case of `CCS(=O)(=O)N1[C@H](CO)[C@@H](c2ccc(C#Cc3ccccc3F)cc2)[C@@H]1C#N`, the max activity is reported as 8.21% [at 10 µM].
`COc1cccc(CC(=O)Nc2ccc(-c3nc(-c4ccc(C)cc4)co3)cc2)c1` gave a max activity of 20.4%.
Molecule `COCCCN1CCc2nc(SCc3nc(-c4ccccc4OC)oc3C)[nH]c(=O)c2C1` has a max activity of 25.6% [at 10 µM].
Work on `COc1ccc(C(=O)Nc2ccc(-c3nc(-c4ccccc4)co3)cc2)cc1OC` yielded a max activity of 14.3% [at 0.16 µM].
